Test [1] in a line: qHTS assay for small molecules that induce genotoxicity in human embryonic kidney cells expressing luciferase-tagged ATAD5 (AID 651632). Also: nearly all actives have a fitted effect of over 15% in size. The procedure, abridged:
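Concentration-response screen for ATAD5 upregulation in HEK293T luciferase reporter cells; 16 hr treatment at 37C, then luminescence after 30 min with Amplite at room temperature.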

Test [2] can be described thus: qHTS assay for small molecule agonists of the p53 signaling pathway - cell viability (AID 651633; calls by dose curve; also: nearly all actives have a fitted effect of over 30% in size; also: potency is read from the fitted curve at half-maximal effect). The procedure, abridged: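 p53RE-bla cells, seeded at 4,000 per well and rested 5 h at 37 C/5% CO2, received compounds in DMSO for 16 h at 37 C. CellTiter-Glo was then added, and luminescence was read after 30 min at room temperature to gauge cytotoxicity.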
For orientation: Quantitative high-throughput screening tests each substance at several concentrations.

Test [3] can be described thus: qHTS assay for small molecule disruptors of the mitochondrial membrane potential - cell viability (AID 720634; calls by dose curve;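 also: human HepG2 liver cancer cells; nearly all actives have a fitted effect of over 20% in size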). In short, it runs like this:
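In this qHTS format, HepG2 cells plated overnight were pinned with compound, incubated 1 hr, and assayed for ATP luminescence with CellTiter-Glo after m-MPI dye addition.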

Test [4] can be described thus: qHTS assay for small molecule disruptors of the mitochondrial membrane potential (AID 720635). Also: potency is read from the fitted curve at half-maximal effect. The procedure, abridged: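 HepG2 cells (2,000/well) attached overnight at 37C, then took compound for 1 hr at 37C, 5% CO2. Mito-MPS dye was added for 30 min; fluorescence was read at 490/535 nm (monomers) and 540/590 nm (aggregates).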
A short description of test [5]: qHTS assay to test for compound auto fluorescence at 590 nm (red) in HepG2 cells (AID 720674). The procedure, abridged:
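Compound auto-fluorescence is scored relative to Rose Bengal sodium, measured at 540/590 nm in live HepG2 cultures after 1 hr compound contact (37 C, 5% CO2).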

Test [6] can be described thus: qHTS assay to test for compound auto fluorescence at 535 nm (green) in HepG2 cells (AID 720675).
Test [7] is described as follows: qHTS assay to test for compound auto fluorescence at 460 nm (blue) in HEK293 cells (AID 720678). In short, it runs like this: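 HEK293 cells (2,000 per well, medium with 10% dialyzed FBS) attached for 4-5 hr at 37C, then received compound and stood overnight at 37C, 5% CO2. Blue fluorescence was read at Ex/Em 405/460 nm and expressed relative to triamterene.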
The nature of test [8]: qHTS assay to test for compound auto fluorescence at 590 nm (red) in HEK293 cells (AID 720679). The procedure, abridged: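 HEK293 cells (2,000/well, medium with 10% dialyzed FBS) attached for 4-5 hr at 37C, received 23 nL compound and were incubated overnight at 37C, 5% CO2. Red fluorescence was then read at 540/590nm Ex/Em, referenced to Rose Bengal sodium.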
Test [9] is described as follows: qHTS assay to test for compound auto fluorescence at 535 nm (green) in HEK293 cells (AID 720680).
Test [10] in a line: qHTS assay to test for compound auto fluorescence at 460 nm (blue) in HEK293 cell free culture (AID 720681). The procedure, abridged: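 Test compounds were pinned into cell-free culture medium (DMEM with 10% FBS) and fluorescence was read directly at Ex/Em 405/460 nm. Signals were expressed as fluorescence equivalents of triamterene, with DMSO vehicle as control.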
A short description of test [11]: qHTS assay to test for compound auto fluorescence at 535 nm (green) in HEK293 cell free culture (AID 720682). In short, it runs like this:
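Green-channel intensity (Ex/Em 485/535 nm) was recorded from compound-treated wells containing only DMEM with 10% FBS. Fluorescein provided the equivalency standard.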

A short description of test [12]: qHTS assay to test for compound auto fluorescence at 590 nm (red) in HEK293 cell free culture (AID 720683). In short, it runs like this: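 Tox21 10K library compounds were pinned into cell-free DMEM with 10% FBS and fluorescence was read at excitation 540 nm. Activity is expressed as Rose Bengal sodium equivalency.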
Test [13] in a line: qHTS assay to test for compound auto fluorescence at 460 nm (blue) in HepG2 cell free culture (AID 720685). In short, it runs like this: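 Cell-free plates of MEM plus 10% FBS received 23 nL compound or DMSO vehicle; blue-channel (405/460 nm) intensity scored against triamterene as reference fluorophore.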
The nature of test [14]: qHTS assay to test for compound auto fluorescence at 535 nm (green) in HepG2 cell free culture (AID 720686).
Test [15] in a line: qHTS assay to test for compound auto fluorescence at 460 nm (blue) in HepG2 cells (AID 720687). The procedure, abridged:
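Cells (2,000/well in MEM with 10% FBS) attached overnight at 37 C, then were exposed to compound or DMSO for 1 hr at 37 C, 5% CO2. Fluorescence read at Ex/Em 405/460 nm, expressed as triamterene-equivalent signal.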

Test [16] is described as follows: qHTS assay for small molecules that induce genotoxicity in human embryonic kidney cells expressing luciferase-tagged ATAD5 - cell viability (AID 651634; calls by dose curve; also: nearly all actives have a fitted effect of over 25% in size; also: potency is read from the fitted curve at half-maximal effect). The procedure, abridged:
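15.5 hr compound or vehicle exposure of HEK293T cells expressing luciferase-tagged ATAD5 at 37C; live-cell protease activity is read by fluorescence after 30 min of CellTiter-Fluor.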

A short description of test [17]: qHTS assay to test for compound auto fluorescence at 590 nm (red) in HepG2 cell free culture (AID 720684). In short, it runs like this: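 Ex 540 / Em 590 nm read of compound in cell-free MEM (10% FBS). Rose Bengal sodium reference.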
In test [18] the target is Glucocorticoid receptor (Homo sapiens) (UniProt P04150). Kind of test: qHTS assay to identify small molecule antagonists of the glucocorticoid receptor (GR) signaling pathway (AID 720692; active = well fitted inhibition curve with a large enough effect in the signal ratio in the repeat runs, not every such curve was filed as active; the % refers to the signal ratio). In short, it runs like this:
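Tox21 10K library screened in concentration-response for blockade of dexamethasone (5 nM final)-induced GRE-bla reporter activity in HeLa cells; 18 h treatment, fluorescence read.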

Test [19] shares this target. In words: qHTS assay to identify small molecule agonists of the glucocorticoid receptor (GR) signaling pathway (AID 720691; active = well fitted activation curve with a large enough effect in the signal ratio in the repeat runs, not every such curve was filed as active; the % refers to the signal ratio). To be noted: GR-bla HeLa, beta-lactamase reporter ratio, 18 h; activation: at 62.4 µM (top of the series). The procedure, abridged: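 Measures GR pathway activation through a GRE-beta-lactamase reporter stably integrated in HeLa cells, with 18 h compound treatment at 37 C and fluorescence detection using a FRET substrate.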

Values without a mark were called inactive. Inconclusive results are not listed. Active and inactive are the calls of the source. Unless noted, calls follow the shape of the dose curve; as a rule, active = well fitted curve in the direction sought with a large enough effect in the repeat runs; inconclusive = weak or mixed curves; inactive = no such curve, though single readings can be large; an effect the other way counts as inactive or inconclusive.

Chain of Glucocorticoid receptor (Homo sapiens) (P04150 whole entry, looked up): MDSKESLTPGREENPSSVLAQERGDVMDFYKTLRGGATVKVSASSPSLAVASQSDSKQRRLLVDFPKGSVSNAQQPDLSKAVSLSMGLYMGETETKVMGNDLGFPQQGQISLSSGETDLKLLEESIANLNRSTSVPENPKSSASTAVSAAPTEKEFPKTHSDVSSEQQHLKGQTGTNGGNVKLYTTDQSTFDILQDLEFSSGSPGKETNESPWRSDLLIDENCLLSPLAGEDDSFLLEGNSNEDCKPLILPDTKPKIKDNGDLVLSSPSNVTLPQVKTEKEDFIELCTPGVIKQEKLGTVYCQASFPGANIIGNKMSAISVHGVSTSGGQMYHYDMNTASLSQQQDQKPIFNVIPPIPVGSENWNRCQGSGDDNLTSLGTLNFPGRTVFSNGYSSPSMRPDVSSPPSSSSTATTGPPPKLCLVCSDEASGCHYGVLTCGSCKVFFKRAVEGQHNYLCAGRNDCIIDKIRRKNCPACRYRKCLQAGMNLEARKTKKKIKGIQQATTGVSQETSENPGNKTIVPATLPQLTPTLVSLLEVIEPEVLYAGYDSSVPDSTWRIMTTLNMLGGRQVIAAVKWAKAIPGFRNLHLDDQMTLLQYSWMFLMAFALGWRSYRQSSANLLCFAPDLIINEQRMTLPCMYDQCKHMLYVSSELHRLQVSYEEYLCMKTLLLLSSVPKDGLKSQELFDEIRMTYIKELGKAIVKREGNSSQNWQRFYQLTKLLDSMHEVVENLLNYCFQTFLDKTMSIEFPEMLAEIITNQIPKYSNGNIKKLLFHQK

In the case of `CC(C)(C)c1cc(/C=C2\SC(=N)NC2=O)cc(C(C)(C)C)c1O`, the Potency result in test [1], in test [3], in [5], in test [6], in test [7] and in [8] was “inactive” in each case. The Potency result in [9], in test [10], in test [11], in test [12], in test [13] and in [14] was “inactive” throughout. In addition, in test [15], the Potency result was “inactive”. Besides, the Potency in test [2] was 68.6 µM (active); in test [4], 12.2 µM (active).
As to `CNC(=O)c1cc(Oc2ccc(NC(=O)Nc3ccc(Cl)c(C(F)(F)F)c3)cc2)ccn1`, the Potency result in test [1], in test [5], in test [7], in test [8], in test [9] and in test [10] was “inactive” in each case. The Potency entry in test [11], in test [17], in test [13], in test [14] and in test [15] was “inactive” throughout. Besides, the Potency in test [2] is 5.96 µM (active); in test [16] it was 16.8 µM (active); in test [4] it was 0.88 µM (active).
Regarding `C=CC(C)(CCC=C(C)C)OC(=O)/C=C/c1ccccc1` (stereo unspecified), the Potency result in test [1], in [2], in [16], in test [3], in test [5] and in test [6] was “inactive” throughout. Moreover, the Potency entry in test [7], in [8], in test [9], in test [10], in test [11] and in [13] was “inactive” each time. Also, the Potency result in test [14] and in test [15] was “inactive” throughout.
Consider `Cc1oc(-c2ccccc2)nc1CCOc1ccc(C[C@H](Nc2ccccc2C(=O)c2ccccc2)C(=O)O)cc1`, for which the Potency result in test [1], in test [5], in [6], in test [7], in test [8] and in [9] was “inactive” each time. Further, the Potency entry in test [10], in [11], in test [17], in [13], in test [14] and in [15] was “inactive” in each case. Moreover, the Potency in test [2] was 21.7 µM (active); in test [16] it was 54.5 µM (active).
On to `C(=C/c1ccccc1)/c1ccccc1`, for which the Potency result in test [1], in test [2], in test [16], in test [3], in test [5] and in [6] was “inactive” each time. Besides, the Potency entry in test [7], in [8], in test [10], in [11], in [17] and in test [13] was “inactive” in each case. The Potency result in test [14] and in test [15] was “inactive” throughout.
On to `c1ccc(Sc2ccccc2)cc1`, for which the Potency result in test [1], in test [2], in test [16], in test [3], in test [5] and in [6] was “inactive” in each case. Besides, the Potency result in test [7], in test [8], in [10], in test [11], in [12] and in [17] was “inactive” throughout. The Potency entry in [13], in test [14] and in [15] was “inactive” throughout.
`NCCCCCCNCCCCCCN`: the Potency entry in test [1], in [2], in test [16], in test [3], in [5] and in [6] was “inactive” in each case. The Potency entry in test [7], in test [8], in [10], in test [11], in test [12] and in test [14] was “inactive” each time. In addition, the Potency result in test [15] and in test [18] was “inactive” each time.
For `CN(Cc1cc(Br)cc(Br)c1N)C1CCCCC1`, the Potency result in test [1], in test [16], in [5], in test [6], in [7] and in test [8] was “inactive” throughout. Besides, the Potency result in test [10], in [11], in [12], in test [13], in test [14] and in test [15] was “inactive” throughout. For the same compound, the Potency result in test [19] and in [18] was “inactive” in each case. Also, the Potency in test [2] is 29.8 µM (active); in test [4], 26.6 µM (active).

The record behind these values is PubChem BioAssay (Tox21).
